Experiments:
Assay in all cases: log2 ratio of Biotin-Ahx-Ub-VS probe labelling (fragment/DMSO); higher = less target engagement (more negative = stronger competition), active = hit call of the paper (q ≤ 0.05, log2 ratio ≤ -1)
Conditions in all cases: compound concentration: 200 uM; treatment time: 3 h
USP9X = USP9X (UniProt Q93008)
Method in brief: (§1)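 Fragment (200 µM) or vehicle was incubated for 3 h with triplicate HEK293T lysate samples of 495 µg, which were then treated with Biotin-Ahx-Ub-VS at 0.5 µM final for 1 h. Labelled DUBs were enriched on NeutrAvidin, digested with LysC and trypsin, and analysed by diaPASEF LC-MS/MS. Values are average log2 fragment/vehicle ratios from an unpaired t-test on global-median-normalised Spectronaut label-free quantities, using proteins with ≥2 unique peptides.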

UniProt O00487 = biological target: UniProt O00487
Method in brief: as §1

UniProt O00507 = biological target: UniProt O00507
Sequence of UniProt O00507 (O00507 whole entry): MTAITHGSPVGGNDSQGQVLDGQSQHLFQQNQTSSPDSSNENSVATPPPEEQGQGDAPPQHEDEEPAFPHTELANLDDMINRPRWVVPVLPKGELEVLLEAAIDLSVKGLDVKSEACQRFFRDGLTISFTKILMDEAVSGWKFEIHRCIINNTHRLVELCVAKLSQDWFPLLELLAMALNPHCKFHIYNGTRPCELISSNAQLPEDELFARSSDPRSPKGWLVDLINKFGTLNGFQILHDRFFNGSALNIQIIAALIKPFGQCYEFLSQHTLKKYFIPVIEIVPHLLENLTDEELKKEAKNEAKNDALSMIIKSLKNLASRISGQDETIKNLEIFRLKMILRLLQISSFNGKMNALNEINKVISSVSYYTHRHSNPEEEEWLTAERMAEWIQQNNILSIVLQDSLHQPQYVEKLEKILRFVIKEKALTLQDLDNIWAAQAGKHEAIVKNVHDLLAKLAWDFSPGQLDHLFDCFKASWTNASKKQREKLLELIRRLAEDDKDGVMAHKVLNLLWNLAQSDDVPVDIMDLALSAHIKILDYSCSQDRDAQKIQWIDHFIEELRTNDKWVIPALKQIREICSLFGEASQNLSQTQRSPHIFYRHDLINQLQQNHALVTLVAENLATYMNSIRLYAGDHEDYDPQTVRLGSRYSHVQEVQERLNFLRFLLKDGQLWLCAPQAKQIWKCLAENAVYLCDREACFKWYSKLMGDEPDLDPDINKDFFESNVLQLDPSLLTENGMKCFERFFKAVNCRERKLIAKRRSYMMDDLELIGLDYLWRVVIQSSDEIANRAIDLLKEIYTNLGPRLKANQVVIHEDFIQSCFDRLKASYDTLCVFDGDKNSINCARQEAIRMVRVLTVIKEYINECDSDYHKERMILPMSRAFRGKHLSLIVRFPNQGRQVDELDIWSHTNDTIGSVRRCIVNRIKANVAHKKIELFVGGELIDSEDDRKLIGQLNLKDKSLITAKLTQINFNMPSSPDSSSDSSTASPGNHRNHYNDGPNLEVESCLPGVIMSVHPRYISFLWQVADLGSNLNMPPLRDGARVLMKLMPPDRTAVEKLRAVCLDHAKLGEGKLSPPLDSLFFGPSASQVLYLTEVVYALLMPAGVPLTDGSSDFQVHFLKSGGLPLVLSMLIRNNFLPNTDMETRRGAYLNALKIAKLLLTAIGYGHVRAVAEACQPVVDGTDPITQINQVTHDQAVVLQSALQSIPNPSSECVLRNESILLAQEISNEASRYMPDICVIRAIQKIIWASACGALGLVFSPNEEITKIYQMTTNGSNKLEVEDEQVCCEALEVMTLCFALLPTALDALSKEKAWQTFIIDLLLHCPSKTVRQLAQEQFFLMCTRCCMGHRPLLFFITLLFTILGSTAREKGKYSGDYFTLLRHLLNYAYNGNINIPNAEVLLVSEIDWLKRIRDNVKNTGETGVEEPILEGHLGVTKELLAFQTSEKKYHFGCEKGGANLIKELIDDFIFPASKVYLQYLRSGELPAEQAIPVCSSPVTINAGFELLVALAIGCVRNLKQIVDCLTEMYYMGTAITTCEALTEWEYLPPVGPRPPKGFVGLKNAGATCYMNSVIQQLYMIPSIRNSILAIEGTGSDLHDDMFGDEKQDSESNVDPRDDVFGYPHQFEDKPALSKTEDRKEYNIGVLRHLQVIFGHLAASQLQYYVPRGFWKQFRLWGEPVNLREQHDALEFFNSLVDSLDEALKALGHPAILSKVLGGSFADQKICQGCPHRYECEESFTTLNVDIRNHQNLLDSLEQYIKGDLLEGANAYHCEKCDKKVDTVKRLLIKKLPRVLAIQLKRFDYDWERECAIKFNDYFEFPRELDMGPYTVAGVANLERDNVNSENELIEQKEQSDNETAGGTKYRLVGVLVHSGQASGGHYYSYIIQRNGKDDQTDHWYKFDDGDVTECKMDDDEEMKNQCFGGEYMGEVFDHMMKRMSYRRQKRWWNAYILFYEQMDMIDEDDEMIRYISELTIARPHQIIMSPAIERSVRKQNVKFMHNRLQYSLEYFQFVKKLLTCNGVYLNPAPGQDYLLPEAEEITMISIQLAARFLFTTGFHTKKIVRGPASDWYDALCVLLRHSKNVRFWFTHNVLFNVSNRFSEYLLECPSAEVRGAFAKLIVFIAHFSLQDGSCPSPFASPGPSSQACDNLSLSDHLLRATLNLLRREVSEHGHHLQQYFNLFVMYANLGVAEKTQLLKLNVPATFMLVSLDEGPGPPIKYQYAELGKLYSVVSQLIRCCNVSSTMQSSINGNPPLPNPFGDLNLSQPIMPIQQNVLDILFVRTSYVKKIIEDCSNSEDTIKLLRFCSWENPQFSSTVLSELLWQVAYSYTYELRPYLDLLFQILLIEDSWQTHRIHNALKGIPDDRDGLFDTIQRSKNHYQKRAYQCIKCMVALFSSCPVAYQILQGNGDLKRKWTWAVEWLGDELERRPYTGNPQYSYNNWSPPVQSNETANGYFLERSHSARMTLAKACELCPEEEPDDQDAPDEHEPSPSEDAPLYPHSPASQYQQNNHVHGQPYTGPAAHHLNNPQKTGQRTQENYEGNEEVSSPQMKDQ
Method in brief: as §1

UniProt P51784 = biological target: UniProt P51784
Method in brief: as §1

UniProt Q5T2D3 = biological target: T1, UniProt Q5T2D3
T1 sequence (whole entry): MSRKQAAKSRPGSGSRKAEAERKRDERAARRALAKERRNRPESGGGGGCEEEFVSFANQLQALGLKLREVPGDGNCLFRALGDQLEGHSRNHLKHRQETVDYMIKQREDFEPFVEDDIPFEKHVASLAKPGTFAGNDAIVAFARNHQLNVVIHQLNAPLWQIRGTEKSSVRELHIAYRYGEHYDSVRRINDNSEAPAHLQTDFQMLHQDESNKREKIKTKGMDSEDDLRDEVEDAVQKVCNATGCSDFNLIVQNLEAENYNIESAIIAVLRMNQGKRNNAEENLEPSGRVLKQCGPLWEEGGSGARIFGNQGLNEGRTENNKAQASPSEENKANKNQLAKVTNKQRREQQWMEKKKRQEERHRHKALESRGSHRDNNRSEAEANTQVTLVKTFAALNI
Method in brief: as §1

UniProt Q8TE49 = biological target: T2, UniProt Q8TE49
T2 sequence (whole entry): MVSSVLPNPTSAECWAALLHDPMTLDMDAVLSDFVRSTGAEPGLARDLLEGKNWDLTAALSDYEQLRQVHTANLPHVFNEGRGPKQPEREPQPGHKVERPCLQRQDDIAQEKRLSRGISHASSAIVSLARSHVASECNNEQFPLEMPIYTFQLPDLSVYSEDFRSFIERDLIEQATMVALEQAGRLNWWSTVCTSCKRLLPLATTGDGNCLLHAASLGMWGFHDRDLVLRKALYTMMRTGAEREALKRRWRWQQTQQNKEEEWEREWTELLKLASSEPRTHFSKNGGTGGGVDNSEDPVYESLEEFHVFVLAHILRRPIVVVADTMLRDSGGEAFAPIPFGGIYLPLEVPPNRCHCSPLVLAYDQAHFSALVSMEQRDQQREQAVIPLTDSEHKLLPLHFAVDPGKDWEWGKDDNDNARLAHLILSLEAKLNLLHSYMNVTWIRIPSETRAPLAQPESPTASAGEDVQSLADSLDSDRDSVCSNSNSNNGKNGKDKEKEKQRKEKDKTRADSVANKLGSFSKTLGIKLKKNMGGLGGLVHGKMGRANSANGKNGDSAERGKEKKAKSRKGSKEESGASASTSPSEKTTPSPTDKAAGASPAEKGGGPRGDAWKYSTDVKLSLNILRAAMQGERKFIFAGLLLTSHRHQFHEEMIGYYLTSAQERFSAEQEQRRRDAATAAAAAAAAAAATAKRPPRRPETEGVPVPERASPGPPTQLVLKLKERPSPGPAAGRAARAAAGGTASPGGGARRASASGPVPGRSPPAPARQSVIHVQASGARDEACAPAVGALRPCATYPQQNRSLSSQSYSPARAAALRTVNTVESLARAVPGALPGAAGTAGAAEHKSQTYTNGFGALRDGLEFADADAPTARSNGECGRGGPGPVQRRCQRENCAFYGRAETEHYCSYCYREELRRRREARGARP
Method in brief: as §1

UniProt Q9P2H5 = biological target: T3, UniProt Q9P2H5
T3 sequence (whole entry): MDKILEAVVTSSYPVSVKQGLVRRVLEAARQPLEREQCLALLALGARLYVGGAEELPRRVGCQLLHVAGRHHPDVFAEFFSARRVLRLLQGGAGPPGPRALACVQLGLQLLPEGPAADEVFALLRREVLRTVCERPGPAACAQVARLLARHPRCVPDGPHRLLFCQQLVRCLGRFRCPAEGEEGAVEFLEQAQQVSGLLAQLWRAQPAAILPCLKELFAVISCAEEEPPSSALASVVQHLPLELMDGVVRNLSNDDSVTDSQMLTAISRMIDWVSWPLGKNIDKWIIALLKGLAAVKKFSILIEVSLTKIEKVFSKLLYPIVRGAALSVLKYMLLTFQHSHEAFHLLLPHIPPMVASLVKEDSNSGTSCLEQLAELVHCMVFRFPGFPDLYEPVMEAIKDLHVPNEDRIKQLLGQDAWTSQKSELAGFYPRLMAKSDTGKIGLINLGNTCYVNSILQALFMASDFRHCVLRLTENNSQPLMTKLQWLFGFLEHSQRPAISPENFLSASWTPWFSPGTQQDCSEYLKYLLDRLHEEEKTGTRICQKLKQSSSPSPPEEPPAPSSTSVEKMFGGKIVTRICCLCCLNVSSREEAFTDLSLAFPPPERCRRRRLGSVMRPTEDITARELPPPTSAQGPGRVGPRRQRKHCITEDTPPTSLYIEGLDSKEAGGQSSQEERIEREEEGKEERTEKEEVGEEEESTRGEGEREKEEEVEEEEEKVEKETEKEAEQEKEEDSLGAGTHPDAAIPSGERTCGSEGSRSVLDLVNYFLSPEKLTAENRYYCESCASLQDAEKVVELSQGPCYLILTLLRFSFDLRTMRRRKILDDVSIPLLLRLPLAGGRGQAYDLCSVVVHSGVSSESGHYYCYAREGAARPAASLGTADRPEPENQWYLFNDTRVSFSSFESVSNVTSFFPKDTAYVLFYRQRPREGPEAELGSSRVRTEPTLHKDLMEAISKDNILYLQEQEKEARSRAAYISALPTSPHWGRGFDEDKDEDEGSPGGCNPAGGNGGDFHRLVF
Method in brief: as §1

UniProt Q9UGI0 = biological target: T4, UniProt Q9UGI0
T4 sequence (whole entry): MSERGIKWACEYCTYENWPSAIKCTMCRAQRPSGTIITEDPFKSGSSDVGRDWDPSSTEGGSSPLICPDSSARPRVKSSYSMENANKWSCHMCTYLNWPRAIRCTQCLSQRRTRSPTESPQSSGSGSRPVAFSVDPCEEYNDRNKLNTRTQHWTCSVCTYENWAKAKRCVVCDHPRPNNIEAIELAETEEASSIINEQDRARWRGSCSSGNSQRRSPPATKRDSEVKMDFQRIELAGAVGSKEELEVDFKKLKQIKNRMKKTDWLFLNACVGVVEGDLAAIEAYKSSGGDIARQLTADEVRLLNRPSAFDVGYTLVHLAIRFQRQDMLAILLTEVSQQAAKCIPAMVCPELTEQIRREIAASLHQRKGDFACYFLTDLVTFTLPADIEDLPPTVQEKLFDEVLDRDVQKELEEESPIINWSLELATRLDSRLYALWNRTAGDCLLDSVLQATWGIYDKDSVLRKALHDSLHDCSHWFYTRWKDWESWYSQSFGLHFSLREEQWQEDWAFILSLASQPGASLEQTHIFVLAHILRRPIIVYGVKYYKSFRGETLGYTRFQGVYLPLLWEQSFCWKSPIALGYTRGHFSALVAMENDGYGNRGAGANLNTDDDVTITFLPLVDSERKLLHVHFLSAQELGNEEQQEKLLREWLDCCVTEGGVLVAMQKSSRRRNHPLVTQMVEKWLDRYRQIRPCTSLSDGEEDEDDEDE
Method in brief: as §1

YOD1 = biological target: T5, YOD1 (UniProt Q5VVQ6)
T5 sequence (whole entry): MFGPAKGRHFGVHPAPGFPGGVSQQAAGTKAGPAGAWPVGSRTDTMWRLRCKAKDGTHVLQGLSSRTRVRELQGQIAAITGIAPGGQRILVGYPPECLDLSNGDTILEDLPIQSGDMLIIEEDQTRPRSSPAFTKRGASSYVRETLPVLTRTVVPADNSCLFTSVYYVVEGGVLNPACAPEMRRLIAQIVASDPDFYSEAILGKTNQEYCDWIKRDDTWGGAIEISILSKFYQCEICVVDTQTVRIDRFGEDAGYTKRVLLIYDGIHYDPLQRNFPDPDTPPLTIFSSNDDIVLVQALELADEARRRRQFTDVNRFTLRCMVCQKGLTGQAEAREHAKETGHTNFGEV
Method in brief: as §1

Measured: log2 ratio of Biotin-Ahx-Ub-VS probe labelling

Sequence of USP9X (Q93008 whole entry, the tested form may be a part): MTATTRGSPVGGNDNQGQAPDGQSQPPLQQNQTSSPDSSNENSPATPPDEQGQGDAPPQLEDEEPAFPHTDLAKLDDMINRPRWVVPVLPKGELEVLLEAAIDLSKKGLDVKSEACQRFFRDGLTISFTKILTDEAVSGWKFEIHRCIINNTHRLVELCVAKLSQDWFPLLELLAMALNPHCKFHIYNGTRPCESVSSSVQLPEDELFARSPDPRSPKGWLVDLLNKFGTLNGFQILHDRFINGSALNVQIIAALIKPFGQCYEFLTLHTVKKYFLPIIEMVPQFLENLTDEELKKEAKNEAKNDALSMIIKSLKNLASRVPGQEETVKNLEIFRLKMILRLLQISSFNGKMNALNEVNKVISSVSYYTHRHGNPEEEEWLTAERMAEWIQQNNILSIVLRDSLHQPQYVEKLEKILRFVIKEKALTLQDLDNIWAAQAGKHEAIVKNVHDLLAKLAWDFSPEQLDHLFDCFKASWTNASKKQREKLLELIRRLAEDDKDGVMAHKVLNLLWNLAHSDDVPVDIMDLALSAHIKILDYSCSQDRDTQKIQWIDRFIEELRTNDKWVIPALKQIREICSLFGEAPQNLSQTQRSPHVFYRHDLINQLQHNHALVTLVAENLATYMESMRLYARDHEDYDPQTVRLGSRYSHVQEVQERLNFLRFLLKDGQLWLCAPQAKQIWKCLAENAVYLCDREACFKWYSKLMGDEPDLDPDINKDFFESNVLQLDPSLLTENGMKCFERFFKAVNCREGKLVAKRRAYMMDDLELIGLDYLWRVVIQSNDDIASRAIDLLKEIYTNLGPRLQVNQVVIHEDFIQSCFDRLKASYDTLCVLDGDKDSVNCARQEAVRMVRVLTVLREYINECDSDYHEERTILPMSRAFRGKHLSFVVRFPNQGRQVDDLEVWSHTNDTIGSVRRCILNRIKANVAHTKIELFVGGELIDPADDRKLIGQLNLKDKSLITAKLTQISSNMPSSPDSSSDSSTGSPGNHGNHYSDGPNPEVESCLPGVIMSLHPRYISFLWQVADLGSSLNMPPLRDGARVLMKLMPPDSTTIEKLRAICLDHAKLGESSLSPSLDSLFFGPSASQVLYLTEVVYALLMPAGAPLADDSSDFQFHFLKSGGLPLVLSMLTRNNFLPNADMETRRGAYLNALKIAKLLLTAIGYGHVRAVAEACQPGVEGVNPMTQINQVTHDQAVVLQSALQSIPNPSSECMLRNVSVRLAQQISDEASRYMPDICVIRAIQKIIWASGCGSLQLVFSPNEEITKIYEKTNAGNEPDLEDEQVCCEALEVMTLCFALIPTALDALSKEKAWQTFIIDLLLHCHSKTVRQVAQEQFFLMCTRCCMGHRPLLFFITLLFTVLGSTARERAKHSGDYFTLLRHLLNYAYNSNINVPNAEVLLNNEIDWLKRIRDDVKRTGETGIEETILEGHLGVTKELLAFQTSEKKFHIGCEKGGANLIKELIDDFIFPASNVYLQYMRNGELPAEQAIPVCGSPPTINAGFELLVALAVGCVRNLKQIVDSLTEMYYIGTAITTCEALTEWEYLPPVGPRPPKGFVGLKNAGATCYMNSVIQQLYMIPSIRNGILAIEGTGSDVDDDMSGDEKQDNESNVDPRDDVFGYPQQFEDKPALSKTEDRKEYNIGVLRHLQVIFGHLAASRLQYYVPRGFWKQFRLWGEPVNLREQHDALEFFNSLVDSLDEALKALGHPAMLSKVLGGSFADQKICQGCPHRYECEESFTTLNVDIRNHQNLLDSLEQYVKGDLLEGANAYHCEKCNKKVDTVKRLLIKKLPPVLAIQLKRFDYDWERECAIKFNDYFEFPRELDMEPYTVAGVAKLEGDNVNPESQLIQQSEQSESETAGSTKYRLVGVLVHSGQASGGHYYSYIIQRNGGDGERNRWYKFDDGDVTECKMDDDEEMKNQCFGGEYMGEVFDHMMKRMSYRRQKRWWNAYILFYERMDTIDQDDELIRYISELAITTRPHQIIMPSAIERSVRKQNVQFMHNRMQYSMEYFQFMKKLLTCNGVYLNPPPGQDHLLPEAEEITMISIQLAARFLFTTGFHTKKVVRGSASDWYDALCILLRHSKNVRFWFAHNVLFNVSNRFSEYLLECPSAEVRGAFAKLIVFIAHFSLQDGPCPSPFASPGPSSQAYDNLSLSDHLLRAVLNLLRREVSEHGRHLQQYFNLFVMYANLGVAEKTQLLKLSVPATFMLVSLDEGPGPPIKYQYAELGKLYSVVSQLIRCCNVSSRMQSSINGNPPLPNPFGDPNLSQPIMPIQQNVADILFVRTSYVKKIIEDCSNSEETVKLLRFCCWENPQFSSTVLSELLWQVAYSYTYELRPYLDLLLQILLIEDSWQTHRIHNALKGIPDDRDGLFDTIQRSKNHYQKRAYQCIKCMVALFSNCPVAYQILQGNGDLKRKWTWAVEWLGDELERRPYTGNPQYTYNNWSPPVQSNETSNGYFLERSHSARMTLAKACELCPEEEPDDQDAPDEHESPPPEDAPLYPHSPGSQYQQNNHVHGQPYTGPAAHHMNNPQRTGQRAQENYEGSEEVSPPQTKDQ

Cl.Cn1ncc2c1CC(NC(=O)CCl)CC2 (centres undefined)
inactive: USP9X -0.0203 | UniProt O00487 -0.0601 | UniProt O00507 0.311 | UniProt P51784 0.0472 | UniProt Q5T2D3 -0.0643 | UniProt Q8TE49 -0.377 | UniProt Q9P2H5 -0.257 | UniProt Q9UGI0 -0.162 | YOD1 0.181

— the supplement of paper PMC11732987, “Enantioselective OTUD7B fragment discovery through chemoproteomics screening and high-throughput optimisation” (Communications Chemistry, 2025)
